This is part of a sample that, as a whole, favours compounds with a hit. Of some 83,000 tested, about 20% had one in any assay.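 Percent growth is the endpoint: 0 to 100 indicates growth inhibition (40 means 60% inhibition), 0 means no net growth, and negative values indicate cell death.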 Activity calls are given as the source filed them. The calls were made as follows: active = growth percent below 10; inactive = the rest.

This passage reports growth results from PubChem BioAssay (NCI).

In one assay the test system is SNB-75 CNS. The experiment in a line: NCI-60 one-dose screen, 48 h (100 = growth as untreated, 0 = no growth, -100 = all killed). The conditions noted are these: 10 µM unless noted.
`CCNC(=O)CCCCC(=O)c1c(C)[nH]c(/C=C2\N=C(c3ccc[nH]3)C=C2OC)c1C`: the growth is -12.6% (active).
Still for that read-out and setting: to `CC(=O)OCC1OC(OCC2OC(OC(C)=O)C(OC(C)=O)C(OC(C)=O)C2OC(C)=O)C(OC(C)=O)C(OC(C)=O)C1OC(C)=O` (stereo unspecified) belongs 92.8% (inactive); to `Clc1ccc([I+]c2ccc(Cl)cc2Cl)c(Cl)c1`, 34% (inactive).
`CCC(=O)Oc1cc(/C=C/C(=O)O[C@H]2C[C@H]3CN4CCc5c([nH]c6cc(OC)ccc56)[C@@H]4C[C@@H]3[C@@H](C(=O)OC)[C@@H]2OC)ccc1OC`: the growth was 36.7% (inactive).
On the same count and under the same terms, for `COC1=CC(c2ccc[nH]2)=N/C1=C\c1[nH]c(C)c(C(=O)CCCCC(=O)NCc2ccccc2)c1C` the value was 21.7% (inactive); for `COc1ccc(-c2nnc(COc3ccc(NS(=O)(=O)c4ccc(OC)cc4)cc3F)o2)cc1`, 77.4% (inactive); for `CN1CCN(c2ccc3cc(-c4nc5ccccc5[nH]4)c(=O)oc3c2)CC1`, 91.8% (inactive).
Take `CCC1=C[C@@H]2CN(C1)Cc1c([nH]c3ccccc13)[C@@](C(=O)OC)(c1cc3c(cc1OC)N(C=O)[C@H]1[C@@](O)(C(=O)OC)[C@H](OC(C)=O)[C@]4(CC)[C@@H]5C[C@@H]5CN5CC[C@]31[C@@H]54)C2`: the growth was 8.7% (active).
With `O=S(=O)(c1ccccc1)n1ccc(-c2ccc3c(c2)CCO3)n1`, the growth is 76.2% (inactive).
Same read-out and setting: for `COC1=CC(c2ccc[nH]2)=N/C1=C\c1[nH]c(C)c(CCCn2cc(CCCCCCCCC[C@@H]3Cc4cc(O)ccc4C4CC[C@]5(C)[C@@H](O)CC[C@H]5C43)nn2)c1C` (stereo partly specified) the value was 88.8% (inactive); for `CCn1cc(C(=O)O)c(=O)c2cc(F)c(N3CCN(S(=O)(=O)c4ccc(OC)c(OC)c4)CC3)cc21`, 85.5% (inactive).
On to `COc1cc2nc(SCc3cc(OC)c(OC)c(OC)c3)n(Cc3ccccc3)c(=O)c2cc1OC`, for which the growth is -16.6% (active).
Same read-out and setting: for `O=[N+]([O-])c1cc(S(=O)(=O)OCC2CO2)ccc1Cl` (stereo unspecified) the value was 89.9% (inactive).
For the molecule `Nc1c(C(=O)Nc2ccccc2)sc2nc3c(cc12)CCC3`, the growth is 65.5% (inactive).
Take `COc1ccc([N+](=O)[O-])c(/C=C/C(=O)c2ccccn2)c1`: the growth is 67.2% (inactive).
On the same count and under the same terms, for `CC(C(=O)n1cc(-c2ccccc2)c(-c2ccccc2)c1)c1ccccc1` (stereo unspecified) the value was 92.9% (inactive).
The same measure, in the same setting: to `CCNCc1ccncc1` belongs 92.5% (inactive); to `NCCSC(c1ccccc1)(c1ccccc1)c1ccccc1`, 12.5% (inactive); to `O=C(O)c1ccc(-n2c(=O)c3ccccc3c3ccccc3c2=O)cc1`, 92.9% (inactive).
Same read-out and setting: to `COc1cc(/C=C2\C=C(c3ccc(F)cc3)N(Cc3ccccc3)C2=O)cc(OC)c1OC` belongs 70.8% (inactive); to `COc1ccc(/C=C2\C(=O)N(C(=O)c3csc(NC(C)=O)n3)N=C2C)cc1`, 86.5% (inactive); to `COc1cccc(NC(=O)Cn2cc3c(=O)oc4ccccc4c3n2)c1`, 64.7% (inactive).
For the molecule `CNC(C)=O`, the growth was 104% (inactive).
In the case of `C=C1C(=O)O[C@H]2[C@H](O)[C@@H](C)CCC/C(C)=C/CC[C@@]3(C)O[C@@H]3C[C@@H]12`, the growth was 75.7% (inactive).
With `CC(=O)Nc1ccc(S(=O)(=O)NC(CCC(=O)Nc2ccc(Cl)cc2)C(=O)O)cc1` (stereo unspecified), the growth was 69.2% (inactive).
On to `Cn1c(C(N)=O)cc2c1-c1nc(NC3CCCCC3)ncc1CCC2`, for which the growth is 104% (inactive).
Same read-out and setting: to `Cc1nc2sccn2c1-c1csc(Nc2ccccc2Cl)n1` belongs 56.9% (inactive); to `Cc1ccc(Cn2c(-c3cccs3)nc3ccccc32)cc1`, 62.2% (inactive).
Same read-out and setting: for `COC1=CC(c2ccc[nH]2)=N/C1=C\c1[nH]c(C)c(C(=O)CCCCC(=O)Nc2ccccc2)c1C` the value was 46.8% (inactive).
The same measure, in the same setting: to `COc1ccc(-c2cn[nH]c2-c2cc(OC)c3c(c2)OCCO3)cc1` belongs -5.75% (active); to `COc1ccc(/C=C/c2nc(N3CCOCC3)c3cc(F)c(F)cc3n2)cc1OC`, 54.8% (inactive); to `O=c1oc2cc(OS(=O)(=O)c3ccc(F)cc3)ccc2c2c1CCCCC2`, 80.9% (inactive).
As to `CCn1cc(C(=O)O)c(=O)c2cc(F)c(N3CCN(S(=O)(=O)c4ccc(Cl)cc4Cl)CC3)cc21`, the growth is 74.8% (inactive).
Still for that read-out and setting: to `O=C(CN1CCN(c2cc3c(cc2F)c(=O)c(C(=O)O)cn3C2CC2)CC1)Nc1ccc(C(=O)/C=C/c2ccccc2)cc1` belongs 61.8% (inactive); to `O=C(CC(O)c1ccncc1)c1ccccc1` (stereo unspecified), -5.32% (active); to `CCn1cc(C(=O)O)c(=O)c2cc(F)c(N3CCN(S(=O)(=O)c4cccc5ccccc45)CC3)cc21`, 14.1% (inactive).
With `CCN(CC)CCCC(C)N=c1cc(Nc2cc(=NC(C)CCCN(CC)CC)c3cc(OC)ccc3o2)oc2ccc(OC)cc12` (stereo unspecified), the growth was -90.8% (active).
On the same count and under the same terms, to `NC(=S)NN=C1CCCCC1` belongs 105% (inactive).

For the next assay, the system named is SNB-19 CNS. The description is as above. The conditions noted are these: 10 µM unless noted.
For `CCNC(=O)CCCCC(=O)c1c(C)[nH]c(/C=C2\N=C(c3ccc[nH]3)C=C2OC)c1C`, the growth was 54.5% (inactive).
Still for that read-out and setting: to `CC(=O)OCC1OC(OCC2OC(OC(C)=O)C(OC(C)=O)C(OC(C)=O)C2OC(C)=O)C(OC(C)=O)C(OC(C)=O)C1OC(C)=O` (stereo unspecified) belongs 100% (inactive); to `Clc1ccc([I+]c2ccc(Cl)cc2Cl)c(Cl)c1`, 87.8% (inactive).
Consider `CCC(=O)Oc1cc(/C=C/C(=O)O[C@H]2C[C@H]3CN4CCc5c([nH]c6cc(OC)ccc56)[C@@H]4C[C@@H]3[C@@H](C(=O)OC)[C@@H]2OC)ccc1OC`, for which the growth is 87.2% (inactive).
The same measure, in the same setting: to `COC1=CC(c2ccc[nH]2)=N/C1=C\c1[nH]c(C)c(C(=O)CCCCC(=O)NCc2ccccc2)c1C` belongs 77.1% (inactive).
For `COc1ccc(-c2nnc(COc3ccc(NS(=O)(=O)c4ccc(OC)cc4)cc3F)o2)cc1`, the growth is 84% (inactive).
Same read-out and setting: to `CN1CCN(c2ccc3cc(-c4nc5ccccc5[nH]4)c(=O)oc3c2)CC1` belongs 118% (inactive); to `CCC1=C[C@@H]2CN(C1)Cc1c([nH]c3ccccc13)[C@@](C(=O)OC)(c1cc3c(cc1OC)N(C=O)[C@H]1[C@@](O)(C(=O)OC)[C@H](OC(C)=O)[C@]4(CC)[C@@H]5C[C@@H]5CN5CC[C@]31[C@@H]54)C2`, 28.3% (inactive); to `O=S(=O)(c1ccccc1)n1ccc(-c2ccc3c(c2)CCO3)n1`, 83.4% (inactive).
Still for that read-out and setting: to `COC1=CC(c2ccc[nH]2)=N/C1=C\c1[nH]c(C)c(CCCn2cc(CCCCCCCCC[C@@H]3Cc4cc(O)ccc4C4CC[C@]5(C)[C@@H](O)CC[C@H]5C43)nn2)c1C` (stereo partly specified) belongs 77.7% (inactive); to `CCn1cc(C(=O)O)c(=O)c2cc(F)c(N3CCN(S(=O)(=O)c4ccc(OC)c(OC)c4)CC3)cc21`, 96.2% (inactive); to `COc1cc2nc(SCc3cc(OC)c(OC)c(OC)c3)n(Cc3ccccc3)c(=O)c2cc1OC`, 48.8% (inactive).
On the same count and under the same terms, to `O=[N+]([O-])c1cc(S(=O)(=O)OCC2CO2)ccc1Cl` (stereo unspecified) belongs 110% (inactive).
With `Nc1c(C(=O)Nc2ccccc2)sc2nc3c(cc12)CCC3`, the growth is 85.1% (inactive).
The same measure, in the same setting: to `COc1ccc([N+](=O)[O-])c(/C=C/C(=O)c2ccccn2)c1` belongs 97.6% (inactive).
Same read-out and setting: for `CC(C(=O)n1cc(-c2ccccc2)c(-c2ccccc2)c1)c1ccccc1` (stereo unspecified) the value was 102% (inactive); for `CCNCc1ccncc1`, 106% (inactive).
Still for that read-out and setting: to `NCCSC(c1ccccc1)(c1ccccc1)c1ccccc1` belongs 53.3% (inactive); to `O=C(O)c1ccc(-n2c(=O)c3ccccc3c3ccccc3c2=O)cc1`, 104% (inactive); to `COc1cc(/C=C2\C=C(c3ccc(F)cc3)N(Cc3ccccc3)C2=O)cc(OC)c1OC`, 79% (inactive).
On to `COc1ccc(/C=C2\C(=O)N(C(=O)c3csc(NC(C)=O)n3)N=C2C)cc1`, for which the growth is 102% (inactive).
On the same count and under the same terms, to `COc1cccc(NC(=O)Cn2cc3c(=O)oc4ccccc4c3n2)c1` belongs 102% (inactive).
Same read-out and setting: for `CNC(C)=O` the value was 104% (inactive); for `C=C1C(=O)O[C@H]2[C@H](O)[C@@H](C)CCC/C(C)=C/CC[C@@]3(C)O[C@@H]3C[C@@H]12`, 88% (inactive); for `CC(=O)Nc1ccc(S(=O)(=O)NC(CCC(=O)Nc2ccc(Cl)cc2)C(=O)O)cc1` (stereo unspecified), 100% (inactive).
On the same count and under the same terms, to `Cn1c(C(N)=O)cc2c1-c1nc(NC3CCCCC3)ncc1CCC2` belongs 81.9% (inactive).
In the case of `Cc1nc2sccn2c1-c1csc(Nc2ccccc2Cl)n1`, the growth is 65.6% (inactive).
Same read-out and setting: to `Cc1ccc(Cn2c(-c3cccs3)nc3ccccc32)cc1` belongs 95.1% (inactive).
The same measure, in the same setting: to `COC1=CC(c2ccc[nH]2)=N/C1=C\c1[nH]c(C)c(C(=O)CCCCC(=O)Nc2ccccc2)c1C` belongs 64.2% (inactive); to `COc1ccc(-c2cn[nH]c2-c2cc(OC)c3c(c2)OCCO3)cc1`, 60.4% (inactive); to `COc1ccc(/C=C/c2nc(N3CCOCC3)c3cc(F)c(F)cc3n2)cc1OC`, 45.3% (inactive).
For the molecule `O=c1oc2cc(OS(=O)(=O)c3ccc(F)cc3)ccc2c2c1CCCCC2`, the growth is 78.1% (inactive).
Consider `CCn1cc(C(=O)O)c(=O)c2cc(F)c(N3CCN(S(=O)(=O)c4ccc(Cl)cc4Cl)CC3)cc21`, for which the growth was 26.2% (inactive).
Same read-out and setting: to `O=C(CN1CCN(c2cc3c(cc2F)c(=O)c(C(=O)O)cn3C2CC2)CC1)Nc1ccc(C(=O)/C=C/c2ccccc2)cc1` belongs 40.3% (inactive); to `O=C(CC(O)c1ccncc1)c1ccccc1` (stereo unspecified), 68.2% (inactive); to `CCn1cc(C(=O)O)c(=O)c2cc(F)c(N3CCN(S(=O)(=O)c4cccc5ccccc45)CC3)cc21`, 28.8% (inactive).
As for `CCN(CC)CCCC(C)N=c1cc(Nc2cc(=NC(C)CCCN(CC)CC)c3cc(OC)ccc3o2)oc2ccc(OC)cc12` (stereo unspecified), the growth is 2.11% (active).
Same read-out and setting: to `NC(=S)NN=C1CCCCC1` belongs 106% (inactive).
